Bioassay records (PubChem BioAssay)
MLL AF4-AF9 inh: inhibitors of AF4 peptide binding to AF9, primary screen, biochemical, AlphaScreen, biotin-AF4 peptide, FLAG-AF9, single point; inhibition, % at 10 µM; actives 0.47% (n = 350,000); AID 651704, 2012;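 active = every replicate reaching a set inhibition limit, whatever the replicate mean, cut at about 25% in these data; inconclusive = mean inhibition reaches that limit but some replicates miss it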;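 also: 0% = plate neutral control median and 100% = total signal loss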
Target sequence (P42568 whole entry, looked up): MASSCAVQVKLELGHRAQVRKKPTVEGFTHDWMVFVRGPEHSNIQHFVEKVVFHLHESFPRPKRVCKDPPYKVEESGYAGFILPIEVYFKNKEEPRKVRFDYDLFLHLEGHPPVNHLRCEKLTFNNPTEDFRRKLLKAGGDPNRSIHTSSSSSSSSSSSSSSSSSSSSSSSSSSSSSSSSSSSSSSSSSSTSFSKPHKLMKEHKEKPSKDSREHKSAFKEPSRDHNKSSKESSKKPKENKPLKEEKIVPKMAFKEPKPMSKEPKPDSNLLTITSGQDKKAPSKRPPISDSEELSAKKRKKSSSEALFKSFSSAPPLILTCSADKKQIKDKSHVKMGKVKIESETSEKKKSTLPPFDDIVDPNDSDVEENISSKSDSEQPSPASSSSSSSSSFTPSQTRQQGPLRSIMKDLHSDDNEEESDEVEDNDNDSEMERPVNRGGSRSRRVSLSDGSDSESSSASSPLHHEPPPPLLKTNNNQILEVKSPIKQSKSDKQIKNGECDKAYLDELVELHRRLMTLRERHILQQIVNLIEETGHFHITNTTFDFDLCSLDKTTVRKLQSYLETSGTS
MITF TRPM1 HTS: activators of MITF-driven TRPM1 promoter reporter, primary screen, cell-based, SK-MEL-5, luciferase, single point; SK-MEL-5 TRPM1-promoter luciferase, 24 h; % of positive control, neutral wells = 0; activation, % at 12.5 µM; AID 588334, 2011; actives 0.75% (n = 300,000);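 active = mean activation of at least 80% with every replicate also reaching 80%; inconclusive = mean reaches 80% but some replicate falls short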;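 also: 0% = neutral control wells and 100% = parthenolide positive control wells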
FGF22 binding: binders of human FGF22 protein, primary screen, FGF22 synaptogenesis inhibitor project, biophysical, thermal shift, single point; activity (Tm shift, normalised), % at 9.99 µM; actives 1.5% (n = 340,000); AID 651658, 2012; Fibroblast growth factor 22 (Homo sapiens), Q9HCT0; recombinant FGF22 thermal shift, SYPRO orange fluorescence; percent of sucrose octasulfate shift, DMSO zero;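 active = mean Tm shift, scaled 0 neutral to 100 positive control, at about 1.3% or above, every replicate too, limit read from the data; inconclusive = no clear call, values can overlap the other calls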
esBAF inh: Bmi1 luciferase reporter increase in mESCs, primary screen, esBAF inhibitor project, mouse ES cells, Bmi1 luciferase knock-in, single point | reporter increase, % at 12.5 µM | actives 2% (n = 350,000) | 24 h; 100% = twice the neutral-well signal; in the data active = activation above about 40%; inconclusive = no clear call, values can overlap the other calls;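 also: 0% = median of the plate's neutral control wells and 100% = double that signal; a rise in the Bmi1 reporter signal indicates esBAF inhibition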
Wnt act: Wnt/beta-catenin pathway activators, primary screen, cell-based, plate reader, single point; Wnt/beta-catenin reporter cell assay, activator; activation, % at 9.35 µM; actives 1.2% (n = 300,000); AID 743398, 2014; in the data active = activation above about 30%, passing the limit was not always enough; inconclusive = no clear call, values can overlap the other calls;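 also: 0% = neutral control wells and 100% = positive control wells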
SMARCA2 act: SMARCA2 (BRM) function activators, primary screen, cell-based, luminescence, high throughput. MG213 cells, MMTV-luciferase reporter, dexamethasone, overnight. activation, % at 9.1 µM. actives 1% (n = 370,000). AID 652017, 2013; in the data active = activation above about 7.8%;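 also: 0% = vehicle wells and 100% = reference activator wells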
* = called active by the depositor; ? = inconclusive; / = no result shown. A selection: hits, their analogues and other compounds. The true share with any hit is near 4.3%.

SMILES	MLL AF4-AF9 inh	MITF TRPM1 HTS	FGF22 binding	esBAF inh	Wnt act	SMARCA2 act
C[C@@H]1CCCCO[C@H](CN(C)C(=O)CCC(F)(F)F)[C@@H](C)CN([C@@H](C)CO)C(=O)c2cc(NS(=O)(=O)c3ccccc3)ccc2O1	-1	/	0	6	/	/
Cn1c(-c2ccccc2)c(/C=N/NC(=O)c2ccc(O)cc2)c2ccccc21	-1	1	0	63*	29	2
CCOc1cccc(-c2cnc3cccnn23)c1	-13	/	1	61*	3	5
CC(C)(C)Cc1nnc(NC(=O)CSc2ccccc2)s1	-4	/	0	72*	17	-1
O=C(CSc1nncs1)NC(=O)Nc1ccc2c(c1)OCCO2	-18	57	0	26	37*	4
NC(=O)c1cccc(-c2csc(C(O)c3ccccc3)n2)c1 (stereo unspecified)	-86	/	0	12	2	-1
CC(C)(O)C#Cc1ccc(C(=O)N2CCN(c3ccccc3)CC2)cc1	-1	-8	43*	/	-5	-2
COCCNC(=O)C[C@@H]1C[C@H]2c3cc(NC(=O)Nc4ccc(OC)cc4)ccc3O[C@H]2[C@H](CO)O1	-5	/	0	-3	/	/
CC(C)OC(=O)N(C)C[C@@H]1OCc2ccccc2-c2ccccc2C(=O)N([C@H](C)CO)C[C@H]1C	0	/	0	-3	/	/
O=C(O)CCCC(=O)Nc1ccc(OCc2nc3ccccc3s2)cc1	0	0	0	31	51*	1
CN(C)C(=O)C[C@@H]1C=C[C@@H](NC(=O)Nc2cccc(F)c2)[C@@H](CO)O1	-2	/	0	-1	/	/
OC[C@@H]1CC[C@@H]2O[C@H](CCc3ccc(C#CCc4ccccc4)cc3)[C@H](n3cc(-c4ccccc4)nn3)C[C@@H]2O1	-1	/	0	/	/	/
C[C@H](O)C#Cc1cnc2c(c1)C(=O)N([C@H](C)CO)C[C@@H](C)[C@@H](CN(C)C(=O)c1ccccc1F)O2	-1	/	0	-2	/	/
COc1ccccc1NC(=O)c1oc2ccc(C)cc2c1C	/	/	/	48*	5	2
Cc1nn(C(=O)c2cc3sccc3[nH]2)c(C)c1C	3	45	0	84*	2	1
c1ccc(-c2nc(C3CCCCC3)no2)cc1	/	/	/	33	/	-3
CC(O)C(NS(=O)(=O)c1ccc(Cl)cc1)C(=O)OCCOc1ccc(F)cc1 (stereo unspecified)	-1	/	0	-1	45*	-3
COc1cccc(OCc2nnc(-c3cccs3)o2)c1	-4	24	43*	12	8	2
COc1ccccc1NC(=O)Cn1nnc(C(=O)Nc2ccccc2)c1N	/	-13	/	-3	-1	-3
CO[C@@H]1CN(C)C(=O)c2ccc(NC(C)=O)cc2OC[C@H](C)N(Cc2ccccn2)C[C@@H]1C	0	/	0	0	/	/
COc1ccc2c3c(n(C)c2c1)[C@@H](CO)N(Cc1ccccc1F)CC31CN(C(=O)C2CCOCC2)C1	0	/	0	/	/	/
COc1ccc(CN(C)C[C@@H]2OCCCC[C@@H](C)Oc3ccc(NS(=O)(=O)c4ccc(F)cc4)cc3C(=O)N([C@H](C)CO)C[C@H]2C)cc1	4	/	0	6	/	/
COc1cccc(Nc2nc(-c3ccc(O)cc3)cs2)c1	/	90*	/	36	/	2
Cc1ccc(NC(=O)COc2ccc3oc4c(c3c2)CCCC4)nc1	/	-3	/	-3	0	1
O=C(C[C@H]1CC[C@@H]2[C@H](COC[C@@H](O)CN2Cc2cccc(Cl)c2)O1)N1CCOCC1	0	/	0	0	/	/
SMILES	MLL AF4-AF9 inh	MITF TRPM1 HTS	FGF22 binding	esBAF inh	Wnt act	SMARCA2 act
C[C@H](CO)N1C[C@H](C)[C@@H](CN(C)S(=O)(=O)c2ccc(F)cc2)OCCCC[C@H](C)Oc2ccc(NC(=O)Nc3cccc4ccccc34)cc2C1=O	-2	/	0	0	/	/
O=C(OCC(=O)c1ccccc1Br)c1ccncc1	-1	-12	0	-11	0	-1
Cc1cccc(CCNC(=O)Cc2ccc(NC3=NC4CS(=O)(=O)CC4S3)cc2)c1 (stereo unspecified)	47*	/	0	-4	-2	-1
CC(=O)c1c(C)[nH]c(C(=O)OCc2ccccc2)c1C	2	50	/	40*	26	1
Cc1noc(C)c1NC(=O)Nc1ccc2c(c1)C(=O)N([C@@H](C)CO)C[C@H](C)[C@H](CN(C)S(=O)(=O)c1ccccc1)OCCCC[C@@H](C)O2	0	/	/	0	/	/
CCCNC(=O)Nc1ccc2c(c1)OC[C@@H](C)N(C(=O)C1CCC1)C[C@H](C)[C@H](OC)CN(C)C2=O	-2	/	0	-1	/	/
COc1cc(SC)ccc1C(=O)NCCc1c[nH]c2ccccc12	6	-1	1	31	3	2
C[C@@H]1CN([C@@H](C)CO)C(=O)c2cc(NC(=O)Nc3ccc(C(F)(F)F)cc3)ccc2O[C@H]1CN(C)Cc1ccc(C(=O)O)cc1	0	/	0	-3	/	/
Cc1ccc(NC(=S)NCC2CCCO2)cc1C (stereo unspecified)	/	5	/	/	/	-1
CC1(C)CCC(=O)N2CC[C@H]3C[C@H](OC(=O)Nc4ccc5c(c4)OCO5)C[C@@H]1[C@H]32	-25	104*	0	38	14	6
CCOc1cccc(/C=C/C(=O)O)c1	47*	0	0	-6	0	-4
CN1c2ccc(-c3cccc(C#N)c3)cc2[C@H]2[C@H](CCN2S(=O)(=O)c2ccccc2F)[C@H]1CO	5	/	0	-7	/	/
CC(C)C(C(=O)NCc1ccco1)N(CC1CCCO1)C(=O)CNS(=O)(=O)c1ccccc1 (stereo unspecified)	2	-11	43*	/	3	0
O=C(NCCc1ccc(F)cc1)NC12CC3CC(CC(C3)C1)C2	-2	58	0	72*	52*	3
COc1cc2c(cc1OC)CN(CC(=O)Nc1ccccc1C#N)CC2	/	-26	/	8	-2	1
O=C(C1CCOCC1)N1CC(=O)N2[C@H](C1)[C@@H](c1ccc(/C=C/c3ccccc3)cc1)[C@@H]2CO	3	/	0	/	/	/
O=[N+]([O-])c1ccc(C=NN2CCCCCC2)cc1	35*	41	0	69*	60*	-2
O=[N+]([O-])c1ccc(Sc2n[nH]c(-c3ccccc3)n2)nc1	/	/	/	51*	12	-2
CC(C)OCCCNC(=O)Cc1ccc(F)cc1	-2	-14	43*	-6	-1	0
N#Cc1ccc(CO/N=C/c2ccccc2)cc1	-16	2	44*	6	-5	-4
C[C@H]1CN([C@@H](C)CO)C(=O)c2cc(N(C)C)ccc2O[C@H]1CN(C)Cc1ccc(C(=O)O)cc1	0	/	0	-3	/	/
O=C(c1cc(-c2cccc(O)c2)on1)N1CCOCC1	-6	/	0	2	45*	4
